The text below walks through data of PubChem BioAssay (NCI).

Common to all, as to test: NCI-60 one-dose screen, 48 h (100 = growth as untreated, 0 = no growth, -100 = all killed)
Conditions in all cases: 10 µM unless noted

The subject of assay [1] is NCI-H23 lung.
Assay [2] has as its system NCI-H226 lung.
The test system of assay [3] is NCI-H322M lung.
In assay [4] the test system is HOP-62 NSCLC.
The subject of assay [5] is HOP-92 NSCLC.
Assay [6] has as its system NCI-H522 lung.
The test system of assay [7] is A549/ATCC NSCLC.
For assay [8], the system named is 786-0 renal.
Assay [9] concerns COLO 205 colon.
Assay [10] deals with DU-145 prostate.
For assay [11], the system named is K-562 leukemia.
Assay [12] deals with MALME-3M melanoma.
Assay [13] concerns MDA-MB-231 breast.
Assay [14] relates to RXF 393 renal.
Assay [15] concerns SF-268 CNS.
The test system of assay [16] is SF-295 CNS.
Assay [17] relates to SF-539 CNS.
The subject of assay [18] is UACC-257 melanoma.
In assay [19] the test system is M14 melanoma.

The panel holds about 83,000 compounds, 20% with a hit somewhere; the sample as a whole holds those more often.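 A percent growth of 40 corresponds to 60% growth inhibition; 0 means no net growth; -100 means all cells died. Active threshold: below 10.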 A number with no mark means an inactive call. Activity calls are given as the source filed them.

On to `Cc1nc2sc(C(=O)Nc3ccccc3Cl)c(N)c2cc1C(C)O` (configuration not stated), for which the growth in assay [1] is 93.5%; in assay [2], 93.1%; in assay [3] it was 91.1%; in assay [4], 75.8%; in [5] it was 83.3%; in assay [6], 74%. In addition, the growth in assay [7] was 75.6%; in assay [8] it was 84.8%; in assay [9], 60.2%; in [10] it was 96.6%; in assay [11], 22.5%; in assay [12], 88.6%. The growth in assay [13] was 80.9%; in [14], 92.8%; in [15], 86.7%; in [16], 84.3%; in [17], 85.1%; in assay [18] it was 86.5%. Besides, the growth in [19] is 58.9%.
In the case of `COC(=O)[C@]1(C)CCC[C@]2(C)[C@H]3C[C@H]4C(C(C)C)=C[C@]3(CC[C@H]21)[C@@H]1C(=O)N(CCC#N)C(=O)[C@@H]14`, the growth in [1] is 93.7%; in assay [2] it was 81.9%; in assay [3], 109%; in assay [4] it was 89.9%; in [5] it was 81.1%; in [6], 75.3%. For the same compound, the growth in [7] is 86%; in assay [8], 99.7%; in assay [9] it was 94.7%; in [10], 99.4%; in assay [11] it was 55.8%; in assay [12], 103%. Besides, the growth in [13] is 89.5%; in assay [14], 86.7%; in assay [15], 89.4%; in assay [16], 99.5%; in assay [17], 98%; in assay [18], 85.4%. The growth in assay [19] is 83.1%.
In the case of `CCOC(=O)c1c(C(F)(F)F)n([O-])c2ccc(Cl)cc2[n+]1=O`, the growth in [1] was 14.8%; in [2], 3.03% (active); in [3], 6.75% (active); in [4], -65.6% (active); in assay [5], -78.2% (active); in [6], -59.4% (active). Besides, the growth in [7] was -39.6% (active); in assay [8] it was -73.8% (active); in assay [9], -59.2% (active); in assay [10] it was -95.7% (active); in assay [11], -57.7% (active); in [12] it was -84.5% (active). Further, the growth in [13] was -39.1% (active); in assay [14] it was -60.6% (active); in assay [15], -49.5% (active); in [16], -86% (active); in assay [17], -96.1% (active); in [18], -70.6% (active). Also, in [19], the growth is -21.6% (active).
As to `CCOC(=O)CC[C@H](NC(=O)c1ccc(NC)c2ccccc12)C(=O)OCC`, the growth is 105% in [1]; 100% in assay [2]; 106% in assay [3]; 93.6% in assay [4]; 92.3% in [5]; 91.2% in [6]. The growth in assay [7] was 89.9%; in assay [8] it was 102%; in assay [9] it was 106%; in [10] it was 104%; in assay [11] it was 92.9%; in [12], 114%. Besides, the growth in assay [13] was 97.9%; in [14], 111%; in [15], 100%; in [16] it was 101%; in [17], 98.1%; in assay [18] it was 86.1%. The growth in assay [19] was 99.5%.
Take `Nc1ccc(C2=NN(C(=O)c3cc(-c4ccc(Cl)cc4)nc4ccccc34)C(c3ccc(Cl)cc3)C2)cc1` (configuration not stated): the growth in [1] was 50%; in [2], 60.1%; in assay [3], 45.2%; in [4] it was 28.8%; in assay [5], 60.3%; in [6] it was 15.4%. Besides, the growth in assay [7] is 43.8%; in assay [8] it was 25.6%; in assay [9] it was 22.6%; in assay [10] it was 27.2%; in [11] it was 13.2%; in assay [12], 63%. The growth in [13] is 63.2%; in assay [14], -4.45% (active); in assay [15], 55%; in assay [16], 18.2%; in assay [17], 8.98% (active); in assay [18] it was 57.5%. For the same compound, the growth in assay [19] was 6.28% (active).
`C#CCN1C(=O)c2ccccc2N(CC#C)C12CCN(Cc1cn(CC(=O)Nc3ccccc3C(N)=O)nn1)CC2`: the growth was 78.4% in [1]; 83.2% in assay [2]; 85% in assay [3]; 104% in [4]; 107% in [5]; 67.7% in assay [6]. Moreover, the growth in assay [7] is 92.3%; in assay [8], 81.1%; in assay [9], 99.9%; in [10] it was 98.7%; in assay [11], 92.4%; in assay [12], 102%. Also, the growth was 89.9% in [13]; 90.5% in [14]; 91.7% in assay [15]; 85.5% in [16]; 91.5% in assay [17]; 103% in assay [18]. The growth in assay [19] is 89.3%.
On to `COC(=O)/C=C/c1cc(OC(C)=O)c2c(c1)C(C(=O)OC)C(c1ccc(OC(C)=O)c(OC(C)=O)c1)O2` (configuration not stated), for which the growth in [1] is 21.3%; in assay [2], 81.7%; in [3] it was 55.4%; in assay [4] it was 20%; in assay [5], 33.7%; in assay [6], -20.8% (active). In addition, the growth in [7] is 37.4%; in [8], 19.8%; in assay [9] it was 38.9%; in assay [10] it was 11.2%; in assay [11] it was 6.86% (active); in assay [12], 66.3%. Besides, the growth in [13] was 16.4%; in assay [14], 28.7%; in [15], 39.6%; in assay [16], 3.13% (active); in assay [17], -6.94% (active); in [18], 45.4%. Also, the growth in [19] was -6.22% (active).
Consider `C=C1C(=O)O[C@H]2[C@H]1CC/C(COC(=O)c1cccnc1N)=C\CC[C@@]1(C)O[C@@H]21`, for which the growth in assay [1] was 33.9%; in [2], 26.7%; in [3] it was 87%; in [4] it was 22.8%; in assay [5], 8.05% (active); in assay [6], -15.3% (active). For the same compound, the growth was 28.4% in assay [7]; 9.12% (active) in assay [8]; -76.5% (active) in [9]; 14% in assay [10]; 10.1% in assay [11]; -3.98% (active) in assay [12]. For the same compound, the growth in assay [13] is -9.35% (active); in [14], -2.17% (active); in assay [15], 23.9%; in assay [16], 34.5%; in [17] it was 12.6%; in assay [18] it was 57.8%. For the same compound, the growth in assay [19] is 10.2%.
